{"source": "PubChem BioAssay (NCI)", "note": "About 83,000 compounds went through this panel and 20% of them were active in at least one assay; those are over-represented in the sample as a whole.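 The test compound was applied at a single concentration to cells in 96-well plates for 48 hours, and percent growth was recorded.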 Values without a mark were called inactive. Activity calls are given as the source filed them.", "data": [{"test_system": "MCF7 breast", "test": "NCI-60 one-dose screen, 48 h (100 = growth as untreated, 0 = no growth, -100 = all killed)", "details": "10 µM unless noted", "procedure": "Growth inhibition of the MCF7 human tumor cell line is measured as a screen for anti-cancer activity. Cells are grown in 96 well plates and exposed to the test compound for 48 hours. Compounds are tested at a single concentration, which is 10^-5 M for most compounds. The reported endpoint is percent growth (GI% or GIPRCNT), where numbers from 0 - 100% represent growth inhibition, and numbers from -100% - 0 represent cell death. For example, a value of 40 represents 60% growth inhibition. A value of 0 means no net growth occurred over the course of the experiment. A value of -40 indicates 40% of cells at the beginning of the experiment died by the end of the experiment. A value of -100 means all cells are dead at the end of the experiment.\nNCI-60 Human Tumor Cell Lines Screen was performed using the standard one-dose NCI protocol, which is described in more detail at https://dtp.cancer.gov/discovery_development/nci-60/default.htm.\nCompounds with GIPRCNT values below 10 were considered active. Activity score was based on GIPRCNT using the following formula: […]\nScore is 0 for GIPRCNT values of 100 or above, 50 for GIPRCNT values of 0, and 100 for GIPRCNT values of -100.", "values": [{"smiles": "CCOC(=O)/C=C/c1c(C)[nH]c(=O)[nH]c1=O", "growth": "69.6%"}, {"smiles": "C=C1C(=O)O[C@H]2[C@H]1CC/C(Cn1cc(-c3cc(C(F)(F)F)cc(C(F)(F)F)c3)nn1)=C\\CC[C@@]1(C)O[C@@H]21", "growth": "-67.6% (active)"}, {"smiles": "COc1ccc2cc(Cn3cc[n+](Cc4ccc5ccccc5c4)c3)ccc2c1", "growth": "40.9%"}, {"smiles": "COc1ccccc1-n1c(-c2cc(O)ccc2C)cn2c3c(=O)[nH]c(=O)n(C)c3nc12", "growth": "84.1%"}, {"smiles": "O=C1/C(=C/c2ccc(Br)cc2)COc2ccc(O)c(O)c21", "growth": "4.13% (active)"}, {"smiles": "COc1ccc2c(c1)c(-c1nonc1-c1c[nH]c3ccc(Br)cc13)cn2C", "growth": "24.9%"}, {"smiles": "C=C1C(=O)O[C@H]2[C@H]1CC/C(CNC(=O)c1cc3ccccc3[nH]1)=C\\CC[C@@]1(C)O[C@@H]21", "growth": "-56.7% (active)"}, {"smiles": "O=C(Nc1ccccc1O)c1ccccc1Nc1ccnc(C(F)(F)F)c1", "growth": "83.4%"}, {"smiles": "COc1cc2c(c(OC)c1OC)C(=O)N[C@@H]1[C@@H](O)[C@@H](O)[C@H](O)C[C@@H]21", "growth": "96.1%"}, {"smiles": "O=C(Nc1cccnc1Nc1ccc(Cl)cc1)c1cn(Cc2ccc(F)cc2)nn1", "growth": "92.8%"}, {"smiles": "CC(C)c1ccc(NC(=O)Nc2ccc(NC(=O)c3ccccc3N)cc2)cc1", "growth": "31.6%"}, {"smiles": "COc1ccc2cc(-c3ccc(-c4ccc(C(=N)N)s4)s3)ccc2c1", "growth": "-60.9% (active)"}, {"smiles": "CC(C)c1ccc(C(=O)Nc2sc3cc(O)ccc3c2C#N)cc1", "growth": "13.8%"}, {"smiles": "CO[C@H](C(=O)[C@@H](O)[C@@H](C)O)[C@@H]1Cc2cc3cc(O[C@H]4C[C@@H](O[C@H]5C[C@@H](O)[C@H](O)C(C)O5)[C@H](O)C(C)O4)c(C)c(O)c3c(O)c2C(=O)[C@H]1O[C@H]1C[C@@H](O[C@H]2C[C@@H](O[C@H]3C[C@@H](OC)[C@H](O)C(C)O3)[C@@H](O)C(C)O2)C(O)(O)C(C)O1", "note": "(stereo not given in full)", "growth": "4.2% (active)"}, {"smiles": "Cc1cc(N2CCCCC2)nc(N2CCN(CC(=O)Nc3ccc4c(ccn4Cc4ccccc4)c3)CC2)n1", "growth": "44.4%"}, {"smiles": "Cc1ccc(/C=C2\\CN(C(=O)C(Cl)Cl)C/C(=C\\c3ccc(C)cc3)C2=O)cc1", "growth": "-32.1% (active)"}, {"smiles": "CCCCCCCCn1ccc2cc(NC(=O)Cn3cc(CN4CCN(CC)CC4)nn3)ccc21", "growth": "38.9%"}, {"smiles": "CCNc1nc(-c2ccc(F)cc2)c(C#N)c(=O)n1C", "growth": "63.4%"}, {"smiles": "CC1CN=C(c2cccc(-c3ccc(-c4ccccc4)o3)c2)N1", "note": "(stereo not given)", "growth": "-57.2% (active)"}, {"smiles": "c1ccc2cc(Cn3c[n+](Cc4ccc5ccccc5c4)c4ccccc43)ccc2c1", "growth": "-30.2% (active)"}, {"smiles": "Cc1cccc(NC(=O)CSc2nc3ccc([N+](=O)[O-])cc3[nH]2)c1", "growth": "86.5%"}, {"smiles": "O=C(c1ccc(Cl)cc1Cl)N1c2ccccc2Sc2ccccc21", "growth": "52.4%"}, {"smiles": "O=C1/C(=C/c2ccc(C(F)(F)F)cc2)COc2ccc(O)cc21", "growth": "6.03% (active)"}, {"smiles": "CCCCCCC(=O)Nc1ncc(Cc2ccc(C)cc2)s1", "growth": "24.7%"}, {"smiles": "COc1cc(C(=O)c2c(N)ncn2-c2ccccc2)cc(OC)c1OC", "growth": "87.1%"}, {"smiles": "COP(=O)(OC)c1nnn(-c2cccc([N+](=O)[O-])c2)c1C", "growth": "97.9%"}, {"smiles": "O=C(CCCCCCN1CC(=O)N2[C@@H](C3CCCCC3)c3[nH]c4ccccc4c3C[C@H]2C1=O)NO", "growth": "51.6%"}, {"smiles": "COc1cc(-c2nc(NC(C)=O)sc2-c2ccnc(NCCNS(=O)(=O)c3ccccc3)n2)ccc1Cl", "growth": "14.1%"}, {"smiles": "Cc1ccc(C(=O)c2ccc(CC(=O)N/N=C/c3ccc(O)cc3O)n2C)cc1", "growth": "39.2%"}, {"smiles": "COc1ccc2c(O)c(/C=C3\\N=Nc4ccccc43)oc2c1C[C@H]1CCNC[C@H]1F", "growth": "12.1%"}, {"smiles": "COCCCOc1cc(C[C@@H](C[C@H](N)[C@@H](O)C[C@H](C(=O)NCC(C)(C)C(N)=O)C(C)C)C(C)C)ccc1OC", "growth": "95.1%"}, {"smiles": "COc1ccccc1NC(=O)c1ccc(/C=C/C(=O)c2nccn2C)cc1", "growth": "-45.6% (active)"}, {"smiles": "CCCn1c(=S)sc2c1nc(C)n1c(Nc3ccccc3)nnc21", "growth": "77%"}, {"smiles": "c1ccc(CCc2ccccc2-c2cc(-c3ccccc3)on2)cc1", "growth": "74.7%"}, {"smiles": "C=C(CN1CC=CCC1)[C@@H]1CC[C@]2(CO)CC[C@]3(C)[C@H](CC[C@@H]4[C@@]5(C)CC[C@H](O)C(C)(C)[C@@H]5CC[C@]43C)[C@@H]12", "growth": "88.7%"}, {"smiles": "CCN1C(=O)N(CC)C2C1NN=C1SCC(=O)N12", "note": "(stereo not given)", "growth": "18%"}, {"smiles": "C[C@@H]1CC[C@@]2(OC1)O[C@H]1C[C@H]3[C@@H]4CC=C5C[C@@H](O[C@@H]6O[C@H](CO)[C@@H](O[C@@H]7O[C@@H](CO)[C@H](O)[C@H]7O)[C@H](O)[C@H]6O[C@@H]6O[C@@H](C)[C@H](O)[C@@H](O)[C@H]6O)CC[C@]5(C)[C@H]4CC[C@]3(C)[C@H]1[C@@H]2C", "growth": "-87.9% (active)"}, {"smiles": "Cn1cc(C(=O)c2nc(-c3c[nH]c4ccc(Br)cc34)no2)c2cc(Br)ccc21", "growth": "38.8%"}, {"smiles": "CCCCCn1sc(=O)n(Cc2ccc(CNC(=O)OCc3ccc4c(Cl)cc(Cl)c(O)c4n3)cc2)c1=O", "growth": "69.5%"}, {"smiles": "C[C@@H](CO)[C@@H]1CC[C@]2(C(=O)N3CCN(C)CC3)CC[C@]3(C)[C@H](CC[C@@H]4[C@@]5(C)CC[C@H](O)C(C)(C)[C@@H]5CC[C@]43C)[C@@H]12", "growth": "42.1%"}]}]}
